Source: PubChem
A selection: hits, their analogues and other compounds. The true share with any hit is near 0.92%.
AGP1-GFP MLPCN – modulators of AGP1-GFP expression in yeast TOR pathway, primary screen, cell-based, multiplex flow cytometry, S. cerevisiae, MLPCN library. 3 h; GFP as percent of DMSO wells. GFP response vs DMSO, % at 10 µM. 320,000 compounds, 0.02% hits. AID 2066, 2009;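 active = GFP response relative to DMSO above a set limit, near screen average plus 3 SD, cut at about 150% in these data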;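 also: median GFP channel fluorescence of the gated AGP1 strain per well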
LAP4 TOR yeast – modulators of LAP4-GFP expression in yeast, primary screen, S. cerevisiae, multiplex flow cytometry, MLPCN library | AID 2023, 2009 | GFP response vs DMSO, % at 10 µM | 3 h; median GFP as percent of DMSO wells | 320,000 compounds, 0.34% hits;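 active = GFP response vs DMSO above a set limit, about the screen mean plus 3 SD, cut at about 150% in these data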
CIT2-GFP yeast – modulators of CIT2-GFP expression in yeast, primary screen, S. cerevisiae, GFP fusion, multiplex flow cytometry, MLPCN library. 320,000 compounds, 0.065% hits. GFP response vs DMSO, % at 10 µM. S. cerevisiae CIT2-GFP strain, 3 h; 100 means same as DMSO wells. AID 2029, 2009;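 active = GFP response relative to DMSO above a set limit, near the screen mean plus 3 SD, cut at about 150% in these data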;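 also: ratio of well median GFP fluorescence to mean of DMSO wells on the plate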
RPL19A-GFP yeast – RPL19A-GFP expression modulators in yeast, primary screen, cell-based, S. cerevisiae, multiplex flow cytometry, MLPCN; S. cerevisiae RPL19A-GFP strain, 3 h; active compounds read low; 330,000 compounds, 0.3% hits; AID 2025, 2009; percent response vs DMSO, % at 10 µM;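 active = percent response vs DMSO below 50%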;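 also: median channel GFP fluorescence of the barcoded RPL19A-GFP strain; ratio of sample median GFP to plate DMSO average so 100% = DMSO; lower means less RPL19A-GFP as with rapamycin TOR inhibition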
MEP2-GFP yeast – modulators of MEP2-GFP levels in yeast, primary screen, S. cerevisiae, multiplex flow cytometry, MLPCN library | S. cerevisiae MEP2-GFP strain, 3 h; 100% = DMSO control level | GFP response vs DMSO, % at 10 µM | 330,000 compounds, 0.51% hits;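 active = GFP response versus DMSO above a set limit, roughly screen mean plus 3 SD, cut at about 180% in these data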;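 also: median GFP fluorescence of the barcode-gated MEP2-GFP cells per well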
LAP4-GFP pick2 – LAP4-GFP expression modulators in yeast, confirmation, cell-based, second cherry pick, flow cytometry | shares compounds with LAP4 TOR yeast | S. cerevisiae LAP4-GFP strain, 3 h | GFP response vs DMSO, % at 10 µM | 590 compounds, 20% hits;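 active = GFP signal as percent of the solvent control above about 150%, meaning raised reporter expression, limit read from the data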;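 also: ratio of well median GFP fluorescence to plate DMSO mean so 100% = DMSO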
MEP2-GFP pick2 – modulators of MEP2-GFP levels in yeast, confirmation, S. cerevisiae, flow cytometry GFP, second cherry picks | shares compounds with LAP4 TOR yeast | S. cerevisiae MEP2-GFP strain, 3 h | GFP response vs DMSO, % at 10 µM | 590 compounds, 10% hits;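 active = GFP signal above 150% of the solvent control wells, that is a rise of more than half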;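 also: median channel GFP fluorescence of all gated yeast cells per well; ratio of median GFP to plate DMSO average so 100% = DMSO level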
RPL19A GFP CP2 – RPL19A-GFP modulators in TOR pathway yeast, confirmation, cell-based, S. cerevisiae, flow cytometry, second cherry pick; shares compounds with LAP4 TOR yeast; GFP response vs DMSO, % at 10 µM; 590 compounds, 3% hits; S. cerevisiae RPL19A-GFP strain, 3 h; active compounds read low; 100% means same as DMSO wells;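 active = under 65% GFP response relative to DMSO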;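 also: median GFP channel fluorescence per well over the all cells gate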
CIT2 GFP CP2 – modulators of CIT2-GFP expression in yeast, confirmation, flow cytometry, second cherry pick, single plex; AID 2624, 2010; shares compounds with LAP4 TOR yeast; 590 compounds, 8% hits; GFP response vs DMSO, % at 10 µM; S. cerevisiae CIT2-GFP strain, 3 h; DMSO control wells read 100%;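 active = GFP response vs DMSO above about 150%, limit read from the data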;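 also: median green fluorescence per well over all gated yeast cells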
AGP1 GFP CP2 – AGP1-GFP expression modulators, hit retest, confirmation, cell-based, flow cytometry, S. cerevisiae, cherry pick set 2 | shares compounds with LAP4 TOR yeast | S. cerevisiae AGP1-GFP strain, 3 h | percent response vs DMSO, % at 10 µM | 590 tested, under 10 active | AID 2643, 2010;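 active = over 150 percent of DMSO response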;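 also: median GFP channel fluorescence over all cells without mother daughter split; sample median GFP divided by mean DMSO control so 100% equals DMSO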
Yeast autofluor – compound autofluorescence in yeast s288c, dose response, artefact control for yeast TOR pathway GFP screen, s288c strain. 610 tested, under 10 active. fluorescence change (kMESF span) at 33 µM. shares compounds with LAP4 TOR yeast. AID 2757, 2010. S. cerevisiae s288c, 520 nm autofluorescence, flow cytometry, 3 h; active compounds read high; zero means same as solvent-only cells;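 active = fluorescence span over the dose series, or activity score, above about 33, limit read from the data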
* = called active by the depositor; . = no result given; [ ] = another dose, or the depositor's remark.

SMILES	AGP1-GFP MLPCN	LAP4 TOR yeast	CIT2-GFP yeast	RPL19A-GFP yeast	MEP2-GFP yeast	LAP4-GFP pick2	MEP2-GFP pick2	RPL19A GFP CP2	CIT2 GFP CP2	AGP1 GFP CP2	Yeast autofluor
CCOc1ccc(CN(C)c2ccc(S(=O)(=O)N3CCN(C)CC3)cc2[N+](=O)[O-])cc1OC	90.5	90.1	88.5	91.7	101.1	.	.	.	.	.	.
C/C(=N/NC(=O)c1ccc(C(C)(C)C)cc1)c1ccccn1	96.2	193.8*	94.9	99.3	103.9	.	.	.	.	.	0.82
CCc1noc(C)c1C(=O)Nc1nc2c(F)cc(F)cc2s1	83.8	163.1*	65.7	86.4	94.6	122.1	111.5	93.1	87.1	89.9	.
CCC(C)NC(=O)CS(=O)Cc1nc(-c2cccc(C)c2)oc1C (stereo unspecified)	117.7	155.7*	123.1	85.6	127.7	104.2	103.1	99.1	100.1	98.5	.
CCc1cccc2sc(N3CCN(C(=O)c4ccc([N+](=O)[O-])o4)CC3)nc12	18.8	99.8	69.9	31.9*	114.5	.	.	.	.	.	8.97
CCc1nc(CN2CCN(c3cc(C(F)(F)F)ccn3)CC2)c(C)[nH]1	110.6	112.1	105.1	102.0	104.4	.	.	.	.	.	.
COc1ccc(NC(=O)Nc2ccc(F)cc2F)c(C)c1	104.2	107.7	92.8	96.5	105.0	.	.	.	.	.	.
CCC(=O)Nc1ccc(NC(=O)c2cc3ccccc3o2)c(OC)c1	109.8	100.7	103.5	102.1	99.0	.	.	.	.	.	0.1
COc1cccc(C(=O)Nc2nnc(-c3ccc(Cl)cc3)o2)c1	95.6	155.1*	93.3	92.4	105.4	208.7*	134.8	108.6	119.9	106.9	0.8
O=C(NCC(=O)N1CCC(N2CCCCC2)CC1)C1CCCCC1	27.1	99.1	103.3	26.2*	230.1*	98.1	104.8	98.3	102.9	105.7	.
Oc1ccc(COCc2ccccc2)c2cccnc12	101.6	160.3*	99.0	96.5	95.7	.	.	.	.	.	0.4
Oc1c(C(Nc2cccc(C(F)(F)F)c2)c2ccncc2)ccc2cccnc12 (stereo unspecified)	88.1	170.0*	90.0	90.6	87.9	.	.	.	.	.	0.7
O=C1CC(c2ccccc2)c2cc(O)ccc2O1 (stereo unspecified)	101.4	100.6	108.2	103.9	103.1	.	.	.	.	.	.
O=C(c1ccccn1)c1conc1C(=O)c1ccc(Br)cc1	102.5	331.4*	192.0*	112.3	281.4*	.	.	.	.	.	2.42
CCOC(=O)c1sc(Nc2ccccc2Cl)nc1C	73.3	108.5	81.5	52.2	168.4	99.0	98.2	99.6	93.9	95.0	.
Cc1cccc(C(=O)NC(=S)NCc2ccccc2)c1	94.6	108.3	92.0	98.7	98.1	.	.	.	.	.	.
Cc1ccc(C2=NCN(c3ccc(C(=O)O)cc3)C(=S)N2)cc1	105.9	101.3	100.1	99.3	103.0	.	.	.	.	.	.
CCOC(=O)COc1ccc2ccccc2c1/C=C/[N+](=O)[O-]	86.1	229.7*	89.0	79.1	84.0	292.6*	113.5	82.4	118.2	97.8	0.1
Cc1ccc(C2CC(=O)Oc3cc(O)ccc32)cc1 (stereo unspecified)	90.4	179.9*	70.2	74.7	96.7	115.4	138.1	88.7	99.5	111.0	.
O=C(Nc1ccc(NC(=O)c2cc3ccccc3o2)cc1)c1ccc2c(c1)OCCO2	104.2	98.7	106.2	101.0	99.4	.	.	.	.	.	0.1
O=C(Nc1ccc(C(=O)N2CCCC2)cc1)c1ccccc1Br	98.9	102.5	98.2	99.1	100.6	.	.	.	.	.	.
c1ccc(OCc2noc(CN3CCC(C4CCCCC4)C3)n2)cc1 (stereo unspecified)	99.7	95.7	98.2	102.4	99.7	.	.	.	.	.	.
COc1ccc(/C(C)=N/NC(=O)C(NC(=O)c2ccccc2)c2n[nH]c(=O)c3ccccc23)c(OC)c1 (stereo unspecified)	96.2	100.7	91.9	92.4	92.4	.	.	.	.	.	.
COc1cc(/C=C2\C(=O)ON=C2c2ccccc2)cc(Br)c1O	89.2	157.3*	119.1	91.8	96.4	.	.	.	.	.	1.3
O=C(OC1CSc2nc3ccccc3n2C1)c1ccco1 (stereo unspecified)	25.2	94.0	90.1	18.1*	282.5*	101.0	104.8	101.1	104.0	103.5	.
SMILES	AGP1-GFP MLPCN	LAP4 TOR yeast	CIT2-GFP yeast	RPL19A-GFP yeast	MEP2-GFP yeast	LAP4-GFP pick2	MEP2-GFP pick2	RPL19A GFP CP2	CIT2 GFP CP2	AGP1 GFP CP2	Yeast autofluor
COc1cc(C(=O)O)ccc1OCc1ccncc1	109.7	102.3	104.0	104.8	109.9	.	.	.	.	.	.
COc1ccc(OC)c(NC(=S)NC(=O)c2ccc(Br)o2)c1	110.2	104.5	95.5	95.8	93.6	.	.	.	.	.	.
O=C1N=c2ccccc2=C1c1c(O)n(-c2cccc(F)c2)[nH]c1=O	89.0	200.0*	74.2	77.0	97.1	147.3	104.8	94.0	109.9	93.8	.
O=C(Cc1ccc(Br)cc1)OCC(=O)c1ccc[nH]1	95.6	97.9	101.3	101.6	106.4	.	.	.	.	.	.
COc1ccc(-c2cc(C(F)F)n3ncc(C(=O)NCC4CCCO4)c3n2)cc1 (stereo unspecified)	73.2	89.2	173.9*	91.6	92.6	99.2	99.6	99.7	105.7	95.5	.
COc1ccc(C(=O)OCc2c(-c3ccccc3)ncc3ccccc23)cc1	104.0	151.2*	90.2	97.7	110.8	117.3	101.5	96.0	107.4	95.7	.
Cc1ccc(S(=O)(=O)N2CCC3(CC2)OCCN3S(=O)(=O)c2c(C)cc(C)cc2C)cc1	108.0	114.5	101.1	97.8	94.8	.	.	.	.	.	.
Cc1cccc(C(=O)NC(=S)NNC(=O)Cc2ccccc2)c1	105.0	209.0*[may fluoresce green]	87.8	110.9	104.3	293.3*	138.1	116.0	156.1*	106.9	1.52
